Consider 19 compounds from PubChem BioAssay (EPA / NIEHS).

Several values for one entry are separate records, joined by “and”; a condition that tells them apart may be missing. Equal values may be shown once. Records with an inconclusive call do not appear. Where a structure was tested more than once in an assay, its records may differ in their call. Activity calls are given as the source filed them. Rule for the calls, unless noted: active = hit-call score of the fitted dose curve at least 0.9, where 1 is the maximum; inactive = score below 0.9.

Test [1] in a line: ACEA_ER_80hr: ACEA Biosciences xCELLigence Real-Time Cell Analysis on Estrogen Receptor Agonism for Proliferation (AID 2282667; active = hit-call score of the fitted dose curve at least 0.9, where 1 is the maximum). To be noted: T47D proliferation, impedance (xCELLigence), 80 h. The procedure, abridged:
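T47D human breast cells were seeded on electrode plates, monitored overnight, then exposed continuously to compounds in eight-point 1:4 dilutions from 100 uM (max 0.5% DMSO). Impedance-based growth was read at 80 h, fitted upward relative to DMSO.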

Test [2] is described as follows: ATG_CRE_CIS: Attagene CIS-FACTORIAL HepG2 Assay for human cAMP Responsive Element (CRE) binding protein 3 (AID 2282926). Conditions: HepG2 CRE cis-reporter, Attagene multiplexed mRNA; actives raise or lower the signal. The procedure, abridged:
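Capillary electrophoresis of 6-FAM-labelled, HpaI-digested PCR products quantified reporter transcripts. These came from HepG2 transiently transfected with cis-element reporters and exposed to test chemicals for 24 hours, with DMSO defining baseline activity.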

Test [3] addresses CCAAT/enhancer-binding protein beta (Homo sapiens) (UniProt P17676). The test can be described thus: ATG_C_EBP_CIS: Attagene CIS-FACTORIAL HepG2 Assay for human CCAAT/Enhancer Binding Protein (C/EBP) beta (AID 2282927). Conditions: HepG2 Attagene cis-factorial transcription factor reporter; actives raise or lower the signal. The procedure, abridged: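 RT-PCR/capillary electrophoresis fluorescence of reporter mRNA, 24 h post-dose, in HepG2 cells carrying transfected cis-promoter reporter units. Bidirectional curve fitting against DMSO baseline captures gain or loss of signal.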

The nature of test [4]: ATG_CMV_CIS: Attagene CIS-FACTORIAL HepG2 Assay for human CMV (Internal Marker) (AID 2282928).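 Note: endpoint acts as a background internal control marker rather than a target.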 Conditions: HepG2 CMV promoter reporter, transcription factor profiling; actives raise or lower the signal. The procedure, abridged: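 Fluorescence intensity of RT-PCR-derived reporter fragments, resolved by capillary electrophoresis, gives the signal. HepG2 liver cells bearing transfected cis-element reporters were treated 24 h; activity in either direction was fit relative to DMSO-treated controls.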

The nature of test [5]: ATG_DR4_LXR_CIS: Attagene CIS-FACTORIAL HepG2 Assay for human Liver X Receptor (LXR), DR4 submotif (AID 2282929). To be noted: HepG2 Attagene DR4 cis-reporter, mRNA transcription; actives raise or lower the signal. The procedure, abridged:
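HepG2, transient MRTU transfection, cis-element (DR4) promoter; 24 h compound exposure; total RNA → oligo(dT) RT → PCR → 6-FAM primer extension → HpaI cut → CE. Gain/loss vs DMSO, bidirectional fit.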

Test [6] has as its target Aryl hydrocarbon receptor (Homo sapiens) (UniProt P35869). Put plainly: ATG_Ahr_CIS: Attagene CIS-FACTORIAL HepG2 Assay for human Aryl Hydrocarbon Receptor (Ahr) (AID 2282930). Conditions: HepG2 AhR cis-factorial reporter transcription; actives raise or lower the signal. The procedure, abridged: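 HepG2 cells transiently transfected with cis-element-driven multiplexed reporter transcription units; endogenous transcription factor activity measured as reporter mRNA 24 h after dosing. RT-PCR, 6-FAM labelling, HpaI digestion, capillary electrophoresis; bidirectional fitting versus DMSO baseline.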

Test [7] is described as follows: ATG_AP_1_CIS: Attagene CIS-FACTORIAL HepG2 Assay for human Activator Protein 1 (AP-1) (AID 2282931). Conditions: HepG2 Attagene cis-factorial AP-1 reporter mRNA; actives raise or lower the signal. The procedure, abridged: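 Transient MRTU transfection of HepG2 → 24 h chemical treatment → RNA isolation, RT-PCR, 6-FAM labelling, HpaI digest → capillary electrophoresis. Fit: bidirectional, DMSO negative control.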

The nature of test [8]: ATG_AP_2_CIS: Attagene CIS-FACTORIAL HepG2 Assay for human Activator Protein 2 (AP-2) (AID 2282932). To be noted: HepG2 AP-2 cis-reporter, Attagene transcription factor profiling; actives raise or lower the signal. The procedure, abridged: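 Assay in transfected HepG2 with promoter-regulated reporters, 24 h incubation after dosing. Signal is reporter mRNA fluorescence (RT-PCR, capillary electrophoresis), analysed for both increases and decreases relative to DMSO controls.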

Test [9] can be described thus: ATG_BRE_CIS: Attagene CIS-FACTORIAL HepG2 Assay for human Bone Morphogenetic Protein (BMP) Response Element (BRE) (AID 2282933). Conditions: HepG2 BMP response element reporter, Attagene transcription factor profiling; actives raise or lower the signal. The procedure, abridged:
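Transient MRTU transfection of human HepG2 liver cells; 24 h compound treatment; total RNA isolated, reverse-transcribed, PCR-amplified, 6-FAM labelled, HpaI-cut, capillary electrophoresis. DMSO = negative control/baseline, bidirectional fit.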

Test [10] has as its target Retinoic acid receptor alpha (Homo sapiens) (UniProt P10276). The test can be described thus: ATG_DR5_RAR_CIS: Attagene CIS-FACTORIAL HepG2 Assay for human Retinoic Acid Receptor Alpha (RARE), DR5 submotif (AID 2282934). To be noted: HepG2 Attagene cis-factorial RARE DR5 reporter, mRNA; actives raise or lower the signal. The procedure, abridged:
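HepG2 cells transiently transfected with multiplexed reporter units under cis (DR5 RARE) promoters, so endogenous transcription factor activity is measured. After 24 h compound exposure, reporter mRNA is quantified by RT-PCR with fluorescent labelling and capillary electrophoresis; bidirectional fitting versus DMSO.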

CCAAT/enhancer-binding protein beta (Homo sapiens), sequence (P17676 whole entry, looked up): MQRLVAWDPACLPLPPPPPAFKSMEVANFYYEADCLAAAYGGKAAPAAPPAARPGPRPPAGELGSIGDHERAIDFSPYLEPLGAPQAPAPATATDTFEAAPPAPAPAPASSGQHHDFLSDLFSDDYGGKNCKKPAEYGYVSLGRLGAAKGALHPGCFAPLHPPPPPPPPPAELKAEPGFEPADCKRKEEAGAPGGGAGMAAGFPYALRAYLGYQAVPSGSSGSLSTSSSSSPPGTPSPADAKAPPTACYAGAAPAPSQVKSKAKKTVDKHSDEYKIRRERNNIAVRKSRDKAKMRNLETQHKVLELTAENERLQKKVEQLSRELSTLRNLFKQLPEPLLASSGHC
Retinoic acid receptor alpha (Homo sapiens), sequence (P10276 whole entry, looked up): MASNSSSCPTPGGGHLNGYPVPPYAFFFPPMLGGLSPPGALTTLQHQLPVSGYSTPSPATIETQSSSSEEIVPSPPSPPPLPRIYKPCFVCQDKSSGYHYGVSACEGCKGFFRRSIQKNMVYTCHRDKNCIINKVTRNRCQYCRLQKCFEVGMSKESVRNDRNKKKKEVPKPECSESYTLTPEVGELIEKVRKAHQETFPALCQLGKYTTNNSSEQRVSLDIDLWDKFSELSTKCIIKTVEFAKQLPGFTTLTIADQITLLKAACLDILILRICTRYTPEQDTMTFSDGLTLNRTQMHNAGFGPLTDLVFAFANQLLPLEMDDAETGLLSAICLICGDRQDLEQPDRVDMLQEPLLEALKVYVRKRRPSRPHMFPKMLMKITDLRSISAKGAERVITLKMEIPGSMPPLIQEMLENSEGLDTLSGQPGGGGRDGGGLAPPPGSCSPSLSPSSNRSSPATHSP
Aryl hydrocarbon receptor (Homo sapiens), sequence (P35869 whole entry, looked up): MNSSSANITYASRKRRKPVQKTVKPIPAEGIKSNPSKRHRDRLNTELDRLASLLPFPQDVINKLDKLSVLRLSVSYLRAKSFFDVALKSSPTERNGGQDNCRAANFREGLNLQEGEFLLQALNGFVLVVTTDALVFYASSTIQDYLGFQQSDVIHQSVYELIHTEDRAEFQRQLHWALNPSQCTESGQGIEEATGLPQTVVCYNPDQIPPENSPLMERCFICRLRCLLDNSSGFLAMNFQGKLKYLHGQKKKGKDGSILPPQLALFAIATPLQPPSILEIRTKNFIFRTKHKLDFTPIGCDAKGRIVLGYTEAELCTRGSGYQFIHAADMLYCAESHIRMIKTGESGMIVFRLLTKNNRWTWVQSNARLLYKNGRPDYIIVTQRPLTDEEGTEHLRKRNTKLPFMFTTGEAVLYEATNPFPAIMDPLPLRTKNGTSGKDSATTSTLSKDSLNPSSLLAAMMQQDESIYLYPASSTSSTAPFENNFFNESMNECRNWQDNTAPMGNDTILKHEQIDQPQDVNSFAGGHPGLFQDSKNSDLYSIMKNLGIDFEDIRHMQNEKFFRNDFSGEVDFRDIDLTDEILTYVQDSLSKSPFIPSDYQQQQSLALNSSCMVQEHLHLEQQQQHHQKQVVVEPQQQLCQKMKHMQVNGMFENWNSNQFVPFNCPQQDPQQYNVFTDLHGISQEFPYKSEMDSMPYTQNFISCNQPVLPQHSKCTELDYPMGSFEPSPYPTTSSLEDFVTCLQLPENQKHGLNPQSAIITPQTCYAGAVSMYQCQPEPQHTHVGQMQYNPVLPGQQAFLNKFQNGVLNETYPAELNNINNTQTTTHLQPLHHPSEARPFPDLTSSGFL

Take `C=CC(F)(F)C(F)(F)C(F)(F)C(F)(F)C(F)(F)C(F)(F)C(F)(F)C(F)(F)C=C`: the outcome in test [1], in test [2], in test [3], in test [4], in test [5] and in test [6] was inactive. The result in [7], in [8], in test [9] and in [10] was inactive.
Take `O=C(O)C(F)(F)C(F)(F)C(F)(F)C(F)(F)C(F)(F)C(F)(F)C(F)(F)C(F)(F)Cl`: the outcome in [1], in test [2], in test [3], in [4], in [6] and in test [7] was inactive. The call in [8], in test [9] and in [10] was inactive. The half-maximal activity concentration (AC50) in test [2] was 50 µM (active); in test [5] it was 39.1 µM (active) and 34.7 µM (active); in [8], 83.2 µM (active).
Turning to `CCC(=O)OCCc1ccccc1`, the call in [1], in test [2], in [3], in test [4], in test [5] and in [6] was inactive. The compound was classed as inactive in [7], in test [8], in test [9] and in test [10].
For `O=C(O)C(F)(F)C(F)(F)F`, the call in [1], in test [2], in test [3], in [4], in [5] and in test [6] was inactive. Further, the result in [7], in test [8], in test [9] and in test [10] was inactive.
For `C1COCCN1`, the call in test [1], in [2], in test [3], in test [4], in test [5] and in test [6] was inactive. Also, the result in test [7], in [8], in test [9] and in [10] was inactive.
For `CO[Si](OC)(c1ccccc1)c1ccccc1`, the outcome in test [1], in test [2], in [3], in [4], in [5] and in test [6] was inactive. Further, the result in test [7], in [8], in test [9] and in test [10] was inactive.
Turning to `O=C(O)C(F)(F)C(F)(F)C(F)(F)C(F)(F)C(F)(F)C(F)(F)C(F)(F)C(F)(F)C(F)(F)C(F)F`, the AC50 is 18.8 µM (active) in [1] and 26.6 µM (active) in [7]. Besides, the call in test [2], in test [3], in test [4], in [5], in test [6] and in [8] was inactive. The result in test [9] and in test [10] was inactive.
Consider `O=C(O)C(F)(F)C(F)(F)C(F)(F)C(F)(F)F`, for which the result in [1], in [2], in test [3], in test [4], in test [5] and in [6] was inactive. Moreover, the compound was called inactive in [7], in test [8], in test [9] and in [10].
Take `FC(F)(F)C(F)(F)C(F)(F)C(F)(F)C(F)(F)C(F)(F)CC1CO1` (stereo not drawn): the compound was classed as inactive in test [1], in test [2], in test [3], in test [4], in test [5] and in test [6]. Also, the outcome in test [7], in test [8], in test [9] and in [10] was inactive.
As to `OCCCC(F)(F)C(F)(F)C(F)(F)C(F)(F)C(F)(F)C(F)(F)C(F)(F)F`, the call in test [1], in [2], in [3], in test [4], in test [5] and in test [6] was inactive. Moreover, the compound was called inactive in test [8], in [9] and in [10]. Also, the results for the AC50 in test [2], in [5] and in test [8] were 51.4 µM (active), 35.6 µM (active) and 75.5 µM (active), respectively.
As to `CCCCCC=O`, the compound was classed as inactive in test [1], in test [2], in test [3], in [4], in [5] and in [6]. Besides, the result in [7], in test [8] and in test [9] was inactive.
For the compound `C=CC(F)(F)C(F)(F)C(F)(F)C(F)(F)C(F)(F)C(F)(F)C(F)(F)C(F)(F)F`, the outcome in test [1], in test [2], in test [3], in test [4], in [5] and in test [6] was inactive. Besides, the compound was called inactive in [7], in test [8], in test [9] and in test [10].
For the compound `O=S(=O)(OCCOC(F)(F)F)C(F)(F)F`, the result in test [1], in test [2], in [3], in test [4], in [5] and in test [6] was inactive. Besides, the compound was called inactive in [7], in test [8], in test [9] and in [10]. Also, the AC50 in test [6] was 101 µM (active).
For `O=C(O)C(F)(F)C(F)(F)C(F)F`, the compound was called inactive in test [1], in test [2], in test [3], in [4], in [5] and in test [6]. Besides, the call in test [7], in test [8], in test [9] and in [10] was inactive.
`c1ccc(B(c2ccccc2)c2ccccc2)cc1`: the AC50 in test [1] is 7.09 µM (active); in test [4] it was 71 µM (active); in test [5], 34.2 µM (active); in test [6], 32.8 µM (active). For the same compound, the compound was classed as inactive in [2], in test [3], in test [7], in test [8], in test [9] and in test [10].
Take `C=C(C)C(=O)OCCC(F)(F)C(F)(F)C(F)(F)C(F)(F)C(F)(C(F)(F)F)C(F)(F)F`: the outcome in test [1], in [2], in test [3], in test [4], in test [5] and in test [6] was inactive. Also, the compound was classed as inactive in [8], in test [9] and in [10].
Regarding `CCCCCCS`, the compound was classed as inactive in test [1], in test [2], in [3], in test [4], in test [5] and in [6]. Further, the compound was classed as inactive in test [7], in test [8], in test [9] and in test [10].
As for `CCCCCCCCCCCCCCCC[N+](C)(C)Cc1ccccc1`, the outcome in test [1], in test [2], in test [3], in test [6], in test [7] and in test [9] was inactive. Further, the result in test [10] was inactive. Further, the half-maximal activity concentration (AC50) in test [4] was 44.8 µM (active); in test [5], 24.9 µM (active); in test [8] it was 51.9 µM (active).
Consider `CCCCNc1ccccc1`, for which the result in test [1], in [2], in [3], in test [4], in [5] and in test [6] was inactive. Moreover, the call in test [7], in test [8], in [9] and in [10] was inactive.
